In PubChem BioAssay AID796 (Columbia University Molecular Screening Center, 2007):
Screen size: about 94,000 compounds; about 410 (0.44%) were called active. The entries come from a sample that favours actives as a whole. A number with no mark means an inactive call.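 Rule for the calls: active = inhibition above about 30% together with a positive call from visual inspection of the well image (limit read from the data); inconclusive = inhibition above a set limit but visual check negative; inactive = inhibition not above a set limit, visual check negative.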

Assay: inhibitors of IL-1B driven NFkB p65 nuclear import, primary screen, imaging, HUVEC, IL-1B stimulus, high-content imaging (AID 796);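 note: nuclear over cytoplasmic p65 intensity ratio measured by imaging; 0% = IL-1B stimulated DMSO wells and 100% = unstimulated DMSO wells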
Details: HUVEC IL-1B NFkB p65 nuclear translocation imaging; at 2 µM; hits give high values
Work on `COc1ccc(OC)c(S(=O)(=O)Nc2ccccc2F)c1` yielded an inhibition of -16.7%. Work on `O=C(COc1ccc(/C=N/NS(=O)(=O)c2ccccc2)cc1)NCCc1ccccc1` yielded an inhibition of 3.5%. Molecule `O=S1(=O)C=C(SCCN2CCCC2)c2ccccc21` has an inhibition of -1.4%. `Cc1ccc(/C=N/NC(=O)C(NC(=O)c2ccccc2)c2n[nH]c(=O)c3ccccc23)cc1` (stereo unspecified) showed an inhibition of -3.6%. `CC1C/C(=N/NC(=O)c2cccs2)CC(C)(C)C1` (stereo unspecified) showed an inhibition of 25.5%. Molecule `O=C(Oc1ccc([N+](=O)[O-])cc1)c1ccc2ccccc2n1` has an inhibition of 1.7%. `Cc1ccc(N)cc1-n1c(C)ccc1C` gave an inhibition of 4.3%. `Cc1ccccc1NC(=O)C(C)c1ccc(-c2ccccc2)c(F)c1` (stereo unspecified) gave an inhibition of -13%. `Fc1ccc(CNc2nc3ccccc3n3nnnc23)cc1` showed an inhibition of -20.9%. For `CNC(=S)NNC(=O)c1sccc1OCc1ccccc1`, the inhibition was -4%. `Cc1nc2c(-c3ccc(F)cc3)c(C)nn2c(C)c1CCC(=O)NCc1ccco1` gave an inhibition of 8.1%. With `CCCOC(=O)Nc1sc2c(c1C(=O)OCC)CCC2` the inhibition was 4.6%. `O=C(CNC(=O)c1cc2c(s1)CCC2)Nc1ccccc1Br` gave an inhibition of -43.6%. Work on `Cc1cc(C)n(C(=O)CCNC(=O)c2ccccc2Cl)n1` yielded an inhibition of 0.3%. Molecule `CN(C)/C=C(\C#N)C(=O)c1cccnc1Oc1cccc(F)c1` has an inhibition of -5.1%. `O=C(CSCc1ccc([N+](=O)[O-])cc1)NCCSCc1ccccc1` showed an inhibition of 8.4%. `O=C(Nc1nnc(SCc2c(Cl)cccc2Cl)s1)C1CCCO1` (stereo unspecified) gave an inhibition of 6.6%. Work on `CC1(C)CC(=O)C=C(NCCCNC2CCCCC2)C1` yielded an inhibition of 0%. For `CCOCC(=O)Nc1sc2c(c1C(=O)OCC)CCCC2`, the inhibition was 31.1% (active). Molecule `O=C(Nc1ncc2c(n1)-c1ccccc1OC2)c1ccc(Cl)cc1` has an inhibition of 3.3%. In the case of `Cc1ccc(-n2nc3c(c2NC(=O)c2ccc4c(c2)OCO4)CSC3)c(C)c1`, the inhibition is reported as 36% (active). Molecule `COc1cc(C(=O)N2CCN(C/C=C/c3ccccc3)CC2)cc(OC)c1C` has an inhibition of -3.7%. For `COc1ccc(S(=O)(=O)N2CCOCC2)c(C)c1C`, the inhibition was -1.9%. `O=[N+]([O-])c1ccccc1OCCCCN1CCCCC1` showed an inhibition of 1.7%. With `Cc1[nH]c(=O)c(C(=O)/C=C/c2ccccc2)c2c1CCCC2` the inhibition was -9.9%. For `COc1ccccc1C1C2=C(COC2=O)Nc2cc3c(cc21)OCO3` (stereo unspecified), the inhibition was 39.9% (active). In the case of `O=C(COc1ccc2ccccc2c1)N1CCN(C(=O)c2cccs2)CC1`, the inhibition is reported as 12.1%. Work on `COC(CNC(=O)Cn1ncc2ccsc2c1=O)OC` yielded an inhibition of -11.2%. `O=S(=O)(c1cccc2nonc12)N1CCN(c2cccc(Cl)c2)CC1` showed an inhibition of -0.1%. Work on `CN(CC(=O)Nc1cccc2c1CCCC2)S(=O)(=O)c1ccc(Cl)cc1` yielded an inhibition of 8.4%. `N#Cc1ccc(-c2ccc(F)cc2)nc1Sc1ccccc1` showed an inhibition of 0%. With `CCC(C)NC(=O)c1ccccc1NC(=O)c1ccccc1N(C)S(C)(=O)=O` (stereo unspecified) the inhibition was -10.8%. With `COc1ccc(NC(=O)/C(Cl)=C(/Cl)S(=O)Cc2ccc(C)cc2)cn1` (stereo unspecified) the inhibition was 81.8% (active). With `Cc1cc(C)cc(N(C(C)C(=O)Nc2c(C)n(C)n(-c3ccccc3)c2=O)S(C)(=O)=O)c1` (stereo unspecified) the inhibition was 47.4% (active). In the case of `CC(C)C(=O)NC(=S)Nc1ccccc1F`, the inhibition is reported as 1.1%. In the case of `O=C(CSc1nnc(Cn2cnc3ccccc32)o1)c1ccccc1`, the inhibition is reported as 98.8% (active). Molecule `c1ccc(COc2ccccc2CNCc2cccnc2)cc1` has an inhibition of -12.3%. In the case of `O=C(NCCCCCCCCCNC(=O)C(F)(F)F)C(F)(F)F`, the inhibition is reported as 8.3%. `CN(C)/C=C(\C#N)C(=O)c1cccnc1Oc1ccc(F)cc1F` gave an inhibition of 5.5%. For `CCOC(=O)c1c(N=CN(C)C)c(C#N)c2n1CCCC2`, the inhibition was 10.8%. `O=C(CSCc1c(Cl)cccc1Cl)NN1C(=O)c2ccccc2C1=O` showed an inhibition of 7.6%. Work on `Cc1cccc(NC(=O)c2ccc(OCC(=O)NCc3ccccc3)cc2)c1C` yielded an inhibition of 12.8%. For `Cc1nc(C)c(C(=O)N(c2ccc(C)c(C)c2)C(C(=O)NCc2ccco2)c2ccccc2)s1` (stereo unspecified), the inhibition was -3.5%. Molecule `Cc1nnc(SCC(=O)N/N=C/c2cn(-c3ccccc3)nc2-c2ccc(F)cc2)n1-c1ccccc1` has an inhibition of 16.3%. Work on `COc1ccccc1NC(=O)c1ccc(C)s1` yielded an inhibition of -3.2%. With `CC(C)(CNC(=O)c1cc(=O)[nH]c2ccccc12)N1CCOCC1` the inhibition was 31% (active). In the case of `O=C(Nc1ccc(-n2ccnc2P(=O)(O)c2ccccc2)cc1)c1ccccc1Br`, the inhibition is reported as -9.1%. Work on `CC(CC(=O)Nc1cc(C(F)(F)F)ccc1Cl)c1ccccc1` (stereo unspecified) yielded an inhibition of -2.6%. Molecule `CN1CC(c2ccccc2)C2(COc3ccccc3C2=O)C12C(=O)Nc1ccccc12` (stereo unspecified) has an inhibition of -0.2%. Work on `COc1ccc(Cl)cc1NC(=O)CN(C)C(=O)CNC(=O)C12CC3CC(CC(C3)C1)C2` yielded an inhibition of -36%. Molecule `Nc1ccccc1SCc1cc([N+](=O)[O-])cc2c1OCOC2` has an inhibition of -1.6%. Molecule `COC(=O)Nc1sc2nc(C)cc(C)c2c1-n1cccc1` has an inhibition of 8.1%. `CC(C)(C)NC(=O)COc1ccc(CNc2ccc3[nH]c(=O)[nH]c3c2)cc1` gave an inhibition of 6.7%. For `CCOc1ccc(NC(=O)C2CCCN(C(=O)Nc3ccccc3)C2)cc1` (stereo unspecified), the inhibition was 5.5%. For `CC(C)CNS(=O)(=O)c1ccc(OCC(=O)Nc2ccc3c(c2)OCO3)c(Cl)c1`, the inhibition was -10.8%. `O=C(CSCc1c(F)cccc1Cl)NCC1CCCO1` (stereo unspecified) gave an inhibition of -1.4%. Molecule `CC(C)(C)NS(=O)(=O)CC12CCC(CC1=O)C2(C)C` (stereo unspecified) has an inhibition of 12.7%. For `Cc1n[nH]c(=O)n1-c1ccc(Oc2ccccc2)cc1`, the inhibition was 3.9%. Molecule `CC(N)C12CC3CC(CC(O)(C3)C1)C2` (stereo unspecified) has an inhibition of -22.4%. In the case of `COc1nc(-c2ccc(Cl)cc2)ccc1-c1noc(-c2cccs2)n1`, the inhibition is reported as -5.8%. Molecule `O=C(Cn1cncn1)N/N=C/c1c2ccccc2cc2ccccc12` has an inhibition of 10.3%. Molecule `NS(=O)(=O)c1ccc(Nc2nc(-c3ccccc3)cs2)cc1` has an inhibition of 18.6%. `Cc1occc1C(=O)NNC(=S)NCC(C)C` gave an inhibition of -8.5%. Molecule `Cc1c(C(=O)CN2CCOCC2)[nH]c2ccccc12` has an inhibition of -7.9%. With `CC(=O)Nc1ccc(C(=O)CSc2nnc(Cc3ccccc3)o2)cc1` the inhibition was -5.2%. Molecule `CN(C)c1ccnc2sc3c(=O)n(-c4ccc(Cl)cc4)cnc3c12` has an inhibition of -8.3%.
